Drawing on PubChem BioAssay, this text covers z-score and composite z-score for nine compounds.

Assay [1] in a line: E. coli DRC41 culture turbidity changes, primary screen, E. coli filamentation inducer project, strain DRC41, OD650, 48 h (AID 1152).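 Also: E. coli MC1000 strain DRC41 lacking acrAB efflux pump and sulA.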 The note with it: E. coli DRC41 (acrAB sulA), higher = more signal, called active from +8 up or from −8 down.
Assay [2] in a line: small-molecule binders of probe aLefty1, primary screen, biochemical, small-molecule microarray, 635/667 nm fluorescence (AID 1153).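 Also: score merges spot fluorescence with signal-to-noise ratio from the scanned slide images.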 The note with it: higher = more signal.
Assay [3] is described as follows: PSAC antagonists in infected red cells, primary screen, cell-based, P. falciparum Indochina, OD700, 1 h (AID 1154). The following applies: P. falciparum Indochina infected RBC osmotic lysis, higher = more signal, called active from +8 up or from −8 down.
Assay [4] in a line: PSAC antagonists in infected red cells, primary screen, cell-based, P. falciparum Indochina, OD700, 2 h (AID 1155).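 Also: lysis reports solute entry through the parasite surface anion channel PSAC; channel blockers reduce lysis of infected cells.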 The following applies: P. falciparum Indochina infected erythrocytes, osmotic lysis OD700; higher = more signal, called active from +8 up or from −8 down.
Assay [5] can be described thus: osmotic lysis modulators in infected erythrocytes, primary screen, PSAC antagonist project, cell-based, P. falciparum Indochina, OD700, 3 h (AID 1156). The following applies: higher = more signal, called active from +8 up or from −8 down.
A short description of assay [6]: PSAC antagonists in infected red cells, primary screen, cell-based, P. falciparum Indochina, OD700, 18 h (AID 1157). The note with it: P. falciparum Indochina infected erythrocytes, osmotic lysis OD700, 18 h; higher = more signal, called active from +8 up or from −8 down.
The nature of assay [7]: modulators of S6 phosphorylation in cells, primary screen, cell-based, A549, cytoblot, luminescence, serum-stimulated (AID 1158).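 Also: serum-stimulated A549 lung adenocarcinoma cells; signal is phosphorylated S6 detected by cytoblot immunostaining with HRP secondary.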 The note with it: A549 phospho-S6 cytoblot, 5 h, higher = more signal.
Assay [8] has as its target NADPH oxidase 2 (Homo sapiens) (UniProt P04839). Kind of assay: NOX2-dependent H2O2 signal modulators, primary screen, NOX inhibitor project, cell-based, HEK293-NOX2, PMA-stimulated, Amplex Red fluorescence (AID 1159). Also: test concentration not given here. The following applies: 45 min, higher = more signal, called active from +8 up or from −8 down.
Assay [9] deals with NADPH oxidase 4 (Homo sapiens) (UniProt Q9NPH5). Kind of assay: NOX4-dependent H2O2 signal modulators, primary screen, NOX inhibitor project, cell-based, HEK293-NOX4, tetracycline-induced, Amplex Red fluorescence (AID 1160). The following applies: 45 min, higher = more signal, called active from +8 up or from −8 down.
Chain of NADPH oxidase 4 (Homo sapiens) (Q9NPH5 whole entry, looked up): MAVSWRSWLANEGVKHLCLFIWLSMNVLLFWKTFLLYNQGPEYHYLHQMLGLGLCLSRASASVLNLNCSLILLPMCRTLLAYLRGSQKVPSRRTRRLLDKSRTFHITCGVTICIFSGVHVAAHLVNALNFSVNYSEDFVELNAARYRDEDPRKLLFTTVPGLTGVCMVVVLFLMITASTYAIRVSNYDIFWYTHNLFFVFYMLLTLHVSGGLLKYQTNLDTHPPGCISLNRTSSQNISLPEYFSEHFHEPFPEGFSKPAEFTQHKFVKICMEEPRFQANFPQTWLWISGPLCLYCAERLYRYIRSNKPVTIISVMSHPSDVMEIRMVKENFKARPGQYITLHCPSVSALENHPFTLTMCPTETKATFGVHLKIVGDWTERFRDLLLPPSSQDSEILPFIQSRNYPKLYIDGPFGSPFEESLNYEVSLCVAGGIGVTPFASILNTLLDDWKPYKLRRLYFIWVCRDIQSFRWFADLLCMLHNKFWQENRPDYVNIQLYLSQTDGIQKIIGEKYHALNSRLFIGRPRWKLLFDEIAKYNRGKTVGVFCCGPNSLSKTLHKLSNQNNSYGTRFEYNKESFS
For assay [10], the target named is NADPH oxidase 5 (Homo sapiens) (UniProt Q96PH1). Kind of assay: NOX5-dependent H2O2 signal modulators, primary screen, NOX inhibitor project, cell-based, HEK293-NOX5, Amplex Red fluorescence (AID 1161). The note with it: HEK293-NOX5, ionomycin, 45 min, higher = more signal.
Chain of NADPH oxidase 5 (Homo sapiens) (Q96PH1 whole entry, looked up): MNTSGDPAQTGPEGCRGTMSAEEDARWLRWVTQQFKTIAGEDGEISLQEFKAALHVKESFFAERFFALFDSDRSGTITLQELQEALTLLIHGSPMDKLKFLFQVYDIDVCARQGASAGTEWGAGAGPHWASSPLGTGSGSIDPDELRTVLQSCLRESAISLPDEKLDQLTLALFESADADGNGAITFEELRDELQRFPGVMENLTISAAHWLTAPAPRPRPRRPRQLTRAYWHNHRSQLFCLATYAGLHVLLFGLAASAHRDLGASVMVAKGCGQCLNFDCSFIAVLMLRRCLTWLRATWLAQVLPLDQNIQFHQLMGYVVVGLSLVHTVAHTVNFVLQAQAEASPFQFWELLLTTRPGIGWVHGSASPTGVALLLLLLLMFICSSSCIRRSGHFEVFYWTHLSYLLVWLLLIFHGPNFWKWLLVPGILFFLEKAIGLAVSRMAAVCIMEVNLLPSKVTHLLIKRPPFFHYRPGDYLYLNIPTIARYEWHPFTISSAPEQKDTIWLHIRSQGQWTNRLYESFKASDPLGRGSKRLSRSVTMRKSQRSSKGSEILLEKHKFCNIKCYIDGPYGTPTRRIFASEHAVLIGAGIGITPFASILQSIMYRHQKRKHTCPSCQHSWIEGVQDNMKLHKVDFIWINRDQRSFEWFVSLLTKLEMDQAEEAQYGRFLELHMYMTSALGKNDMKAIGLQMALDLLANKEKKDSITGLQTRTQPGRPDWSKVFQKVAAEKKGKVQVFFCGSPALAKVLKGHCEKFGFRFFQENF
The nature of assay [11]: A549 cell viability effects, profiling panel, calcein-AM fluorescence, 48 h, basal (AID 1162). Also: test concentration not given here. The note with it: higher = more signal.
Assay [12] can be described thus: adipocyte viability effects, profiling panel, cell-based, 3T3-L1 adipocytes, calcein-AM fluorescence, 48 h, basal (AID 1163). Also: test concentration not given here. The note with it: 3T3-L1 adipocytes viability, higher = more signal.
Assay [13] can be described thus: HepG2 cell viability effects, profiling panel, calcein-AM fluorescence, 48 h, basal (AID 1164). Also: test concentration not given here. The following applies: higher = more signal.
Assay [14] is described as follows: MM1S cell viability effects, profiling panel, calcein-AM fluorescence, 48 h, basal (AID 1165).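 Also: viability of MM1S multiple myeloma cells under basal unstimulated conditions; test concentration not given here.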 The note with it: higher = more signal.
The nature of assay [15]: basal RPMI8226 viability, no added stimulus, profiling panel, cell-based, calcein-AM fluorescence, 48 h, PK04 Diversity Set (AID 1166).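 Also: cells grown under basal conditions without added stimulus; test concentration not given here.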 The following applies: RPMI8226 myeloma viability, higher = more signal.
A short description of assay [16]: basal HepG2 mitochondrial membrane potential changes, profiling panel, cell-based, JC-1 fluorescence, 24 h, 100 nL compound (AID 1167). Also: test concentration not given here. The following applies: higher = more signal.
The nature of assay [17]: basal 3T3-L1 adipocyte mitochondrial potential changes, profiling panel, cell-based, JC-1 fluorescence, 3T3-L1 adipocytes, 24 h, 100 nL compound (AID 1168). Also: test concentration not given here. The note with it: JC-1 mitochondrial fluorescence, higher = more signal, called active from +8 up or from −8 down.
Assay [18] in a line: basal RPMI8226 mitochondrial membrane potential changes, profiling panel, cell-based, JC-1 fluorescence, 24 h, 100 nL compound (AID 1169). Also: test concentration not given here. The note with it: RPMI8226 myeloma, JC-1 mitochondrial potential fluorescence, higher = more signal.
The nature of assay [19]: basal MM1S mitochondrial membrane potential changes, profiling panel, cell-based, JC-1 fluorescence, 24 h, 100 nL compound (AID 1170). Also: test concentration not given here. The following applies: higher = more signal.
Assay [20] is described as follows: A549 lung cancer cell viability effects, profiling panel, resazurin fluorescence, 24 h, PK04 Diversity Set (AID 1171). Also: test concentration not given here. The following applies: higher = more signal, called active from +8 up or from −8 down.

Active and inactive are the calls of the source.

Chain of NADPH oxidase 2 (Homo sapiens) (P04839 whole entry, looked up): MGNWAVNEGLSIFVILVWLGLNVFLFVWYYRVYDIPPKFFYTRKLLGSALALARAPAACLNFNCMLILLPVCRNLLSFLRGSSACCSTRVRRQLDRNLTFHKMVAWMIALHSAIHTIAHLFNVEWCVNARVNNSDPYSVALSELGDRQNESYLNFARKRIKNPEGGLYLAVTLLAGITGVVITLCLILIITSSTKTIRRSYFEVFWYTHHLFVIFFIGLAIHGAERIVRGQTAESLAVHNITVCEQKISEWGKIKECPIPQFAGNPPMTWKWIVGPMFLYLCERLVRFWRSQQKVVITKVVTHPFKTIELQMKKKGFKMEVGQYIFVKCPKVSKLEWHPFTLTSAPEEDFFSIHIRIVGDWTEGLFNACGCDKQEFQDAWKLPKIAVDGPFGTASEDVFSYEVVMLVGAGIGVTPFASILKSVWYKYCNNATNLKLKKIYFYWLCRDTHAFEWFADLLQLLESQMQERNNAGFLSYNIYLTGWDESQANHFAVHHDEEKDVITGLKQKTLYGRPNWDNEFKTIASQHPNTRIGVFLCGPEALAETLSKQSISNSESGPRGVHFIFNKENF

On to `COCCCNC(=O)[C@@]1(Cc2ccccc2N=[N+]=[N-])N=C(c2ccc(OCCCO)cc2)O[C@H]1c1ccccc1CN=[N+]=[N-]`, for which the z-score in assay [1] is 0.871 (inactive); in [3] it was 24.8 (active); in assay [4], 8.62 (active); in assay [5] it was 2.41 (inactive); in assay [6] it was 0.74 (inactive); in assay [7], 2.17. Also, the z-score in assay [8] was -2.73 (inactive); in [9], 0.7 (inactive); in [10], -1.16; in assay [11] it was -0.603; in assay [12], 1.66; in assay [13], -0.456. Moreover, the z-score in [14] was -1.72; in assay [15], -3.93; in assay [16], 3.03; in assay [17] it was 0.557 (inactive); in assay [18], -1.21; in assay [19] it was -0.593. Besides, in [20], the z-score is -1.92 (inactive). This compound registered a composite z-score in assay [2] of 0.152.

Consider `O=C1C2C=CC(C(O)c3ccccn3)N(Nc3ccccc3)C2C(=O)N1c1ccccc1` (stereo not given), for which the z-score in [1] was -0.803 (inactive); in [3], 1.67 (inactive); in assay [4] it was 1.27 (inactive); in [5], -0.167 (inactive); in assay [6], 0.974 (inactive); in [7], -0.721. For the same compound, the z-score in assay [8] was -1.21 (inactive); in [9], -3.92 (inactive); in assay [10], -2.84; in assay [11], 0.312; in [12] it was -1.46; in assay [13] it was 0.593. For the same compound, the z-score in [14] is 0.111; in assay [15], -0.0462; in assay [16], -0.568; in assay [17] it was -0.467 (inactive); in assay [18] it was -0.234; in assay [19] it was -1.11. In addition, the z-score in [20] is -0.752 (inactive). The same compound gave a composite z-score in assay [2] of 0.0437.

As to `COCCCNC(=O)[C@@]1(C)c2ccccc2C(=O)N(c2ccc(C)cn2)[C@H]1c1ccc(CO)cc1`, the z-score in assay [1] is -0.0018 (inactive); in [3], 0.833 (inactive); in assay [4], -0.186 (inactive); in assay [5] it was 0.0037 (inactive); in assay [6], -0.211 (inactive); in assay [7] it was -0.161. The z-score in assay [8] was -1.02 (inactive); in [9], -0.261 (inactive); in assay [10], -1.7; in assay [11] it was -0.255; in assay [12], -1.13; in [13], -0.956. Also, the z-score in [14] was -0.0048; in [15], -0.857; in [16] it was -0.587; in assay [17] it was 0.285 (inactive); in [18] it was 0.054; in [19], -0.295. Further, the z-score in [20] was 0.999 (inactive). In addition, the composite z-score in assay [2] is -0.341.

Turning to `CC(C)(C)OC(=O)CC[C@@]1(C(=O)N2CCCCC2)N=C(c2ccc(OCCCO)cc2)O[C@@H]1c1ccccc1CN=[N+]=[N-]`, the z-score is 0.502 (inactive) in [1]; 29.6 (active) in assay [3]; 25 (active) in assay [4]; 1.03 (inactive) in assay [5]; 4.6 (inactive) in [6]; -0.243 in assay [7]. Besides, the z-score in assay [8] was -0.601 (inactive); in assay [9] it was 1.13 (inactive); in assay [10] it was 1.22; in assay [11], 0.708; in assay [12], -0.125; in [13] it was 1.25. For the same compound, the z-score is -3.47 in [14]; -0.624 in [15]; 2.12 in assay [16]; -0.405 (inactive) in [17]; -0.863 in assay [18]; -0.995 in assay [19]. Moreover, in assay [20], the z-score is 0.642 (inactive). In assay [2], the composite z-score is 0.549.

In the case of `CCOC(=O)C1=CC[C@@H](c2cccc(Br)c2)N(S(=O)(=O)c2ccc(C)cc2)[C@H]1c1ccc([N+](=O)[O-])cc1`, the z-score in assay [1] was -1.22 (inactive); in assay [3], 1.27 (inactive); in assay [4], 1.55 (inactive); in assay [5], -0.0988 (inactive); in [6], 1.29 (inactive); in assay [7] it was -0.68. Further, the z-score in [8] is 1.24 (inactive); in assay [9] it was 0.77 (inactive); in assay [10], 0.165; in [11], -0.699; in assay [12], -0.349; in assay [13], -0.203. In addition, the z-score in [14] is -1.07; in assay [15], -1.24; in [16], 1.45; in [17], 0.097 (inactive); in assay [18] it was -0.841; in assay [19] it was -1.57. In assay [20], the z-score was 0.851 (inactive). Further, the composite z-score in assay [2] amounted to 0.0509.

Take `COCCOC(=O)N1C(=O)[C@@]2(c3ccccc31)[C@H](c1ccccc1OCCO)N1[C@H](c3ccccc3)[C@H](c3ccccc3)OC(=O)[C@H]1[C@@H]2C(=O)N1CCc2cc(OC)c(OC)cc2C1`: the z-score in assay [1] was 0.0509 (inactive); in assay [3] it was 2.79 (inactive); in assay [4], 1.2 (inactive); in [5], 1.68 (inactive); in assay [6], 0.654 (inactive); in assay [7], 0.0753. Besides, the z-score in [8] was 1.15 (inactive); in [9], 0.39 (inactive); in assay [10] it was -0.157; in [11], -0.322; in assay [12], 1.09; in assay [13], -0.628. In addition, the z-score in assay [14] is -1.87; in [15] it was -1.49; in assay [16], 0.822; in assay [17] it was 0.977 (inactive); in [18], -0.337; in assay [19] it was -0.582. For the same compound, in assay [20], the z-score is -0.395 (inactive). For the same compound, in [2], the composite z-score came to 0.433.

As to `CCCNC(=O)[C@@H]1c2ccccc2C(=O)N(CC23CC4CC(CC(C4)C2)C3)[C@H]1c1ccc(CO)cc1`, the z-score in assay [1] is -0.59 (inactive); in assay [3] it was 2.45 (inactive); in assay [4], 0.79 (inactive); in assay [5] it was 1.88 (inactive); in assay [6], 0.276 (inactive); in assay [7] it was 0.171. The z-score is 0.717 (inactive) in assay [8]; -1.2 (inactive) in assay [9]; -2.76 in [10]; -0.242 in assay [11]; 0.487 in assay [12]; 0.275 in assay [13]. For the same compound, the z-score was -0.671 in assay [14]; -2.49 in assay [15]; 1.81 in assay [16]; -0.0153 (inactive) in assay [17]; -0.236 in assay [18]; 0.141 in assay [19]. Moreover, in assay [20], the z-score was 0.704 (inactive). In assay [2], this compound displayed a composite z-score of 0.376.

As for `CC(C)(C)N1CC=CC23O[C@@H]4C=CCCOC(=O)C4[C@H]2C(=O)N(CCCO)[C@@H]3C1=O` (stereo not given in full), the z-score in assay [1] was 0.471 (inactive); in assay [3] it was 0.595 (inactive); in assay [4], -1.01 (inactive); in [5], 0.79 (inactive); in assay [6], -1.49 (inactive); in assay [7], 0.682. In addition, the z-score in assay [8] was -2.85 (inactive); in assay [9], -2.02 (inactive); in assay [10], -0.648; in [11], 0.28; in assay [12], 1.75; in assay [13], 0.15. The z-score was -0.685 in assay [14]; -0.783 in assay [15]; -1.26 in [16]; 0.514 (inactive) in assay [17]; 0.846 in assay [18]; -0.0658 in [19]. The z-score in assay [20] is -1.22 (inactive). The composite z-score in [2] was -0.289.

For the compound `COCC1=C([C@H](O)CCc2ccccc2)[C@H](CO)[C@@H]2C(=O)N(C)C(=O)[C@@H]2C1`, the z-score was 1.87 (inactive) in [1]; 9.45 (active) in assay [3]; 1.29 (inactive) in assay [4]; -0.64 (inactive) in [5]; 0.254 (inactive) in assay [6]; 0.155 in assay [7]. The z-score in assay [8] was -0.58 (inactive); in assay [9] it was 0.371 (inactive); in assay [10], 0.4; in [11] it was 0.803; in assay [12], -0.473; in [13] it was 0.693. Moreover, the z-score in [14] is 0.347; in [15] it was -0.243; in assay [16], 0.618; in [17] it was -0.368 (inactive); in assay [18], 0.442; in assay [19], 0.341. For the same compound, in [20], the z-score is -0.515 (inactive). Further, the composite z-score in assay [2] was -0.0691.
